According to ChEMBL document CHEMBL3433997, “St. Jude Leishmania screening dataset” (2016):
Values joined by “and” are separate entries in the source; they are usually repeats but may differ in a detail not shown here. Identical values can stand only once.

Key:
Assay type in all cases: functional
[1] = biological target: Solute carrier family 2, facilitated glucose transporter member 1 (Homo sapiens) (UniProt P11166); assay: ST_JUDE_LEISH: Cytotoxicity at 2uM final concentration against transgenic Leishmania Mexicana promastigotes LmGLUT1 that are glucose transport deficient and complemented with the human glucose transporter GLUT1. Activity is measured by DNA content using SYBR green in vitro
[2] = biological target: Hexose transporter 1 (Plasmodium falciparum) (UniProt O97467); assay: ST_JUDE_LEISH: Cytotoxicity at 2uM final concentration against transgenic Leishmania Mexicana promastigotes LmPfHT that are glucose transport deficient and complemented with the Plasmodium falciparum hexose transporter. Activity is measured by DNA content using SYBR green in vitro
[3] = biological target: Glucose transporter (Leishmania mexicana) (UniProt O61059); assay: ST_JUDE_LEISH: Cytotoxicity at 2uM final concentration against transgenic Leishmania Mexicana promastigotes LmGT2 that are glucose transport deficient and complemented with the L. Mexicana glucose transporter 2. Activity is measured by DNA content using SYBR green in vitro

Sequence of Solute carrier family 2, facilitated glucose transporter member 1 (Homo sapiens) (P11166 whole entry): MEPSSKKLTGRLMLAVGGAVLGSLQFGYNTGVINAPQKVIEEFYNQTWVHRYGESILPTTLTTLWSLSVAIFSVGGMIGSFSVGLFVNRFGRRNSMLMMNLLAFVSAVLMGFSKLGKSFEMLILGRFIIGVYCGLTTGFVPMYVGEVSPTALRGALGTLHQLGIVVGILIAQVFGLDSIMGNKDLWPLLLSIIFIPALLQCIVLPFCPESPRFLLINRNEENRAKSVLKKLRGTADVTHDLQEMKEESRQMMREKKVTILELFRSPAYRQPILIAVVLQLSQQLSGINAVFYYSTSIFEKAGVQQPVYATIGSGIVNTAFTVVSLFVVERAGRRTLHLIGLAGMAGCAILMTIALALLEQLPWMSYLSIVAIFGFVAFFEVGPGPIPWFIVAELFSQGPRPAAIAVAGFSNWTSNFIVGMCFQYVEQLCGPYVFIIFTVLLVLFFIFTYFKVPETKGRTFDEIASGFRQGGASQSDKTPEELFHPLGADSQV

Row | SMILES | inhibition [1] | inhibition [2] | inhibition [3]
1 | O=C(NC1CCC(CN2CCC(c3c[nH]c4ccccc34)CC2)CC1)c1cc(-c2ccccc2Cl)n(-c2cccc(Cl)c2)n1 (stereo unspecified) | 3.93% | 2.86% | 1.71%
2 | CN(C)c1cccc(CCNCCc2c[nH]c3ccc(Cl)cc23)c1 | -1.51% | 4.45% | 1.58%
3 | CC(=O)N(Cc1ccccc1-c1cccc(CNCCc2ccccc2)c1)C1CCN(Cc2ccccc2)CC1 | 8.96% | 7.85% | 7.27%
4 | COC(=O)c1ccc(CC(C)NCC(O)c2cccc(Cl)c2Cl)cc1 (stereo unspecified) | 3.29% | 2.6% | 3.04%
5 | O=C(Nc1ccccc1C(F)(F)F)NC1CCC(CN2CCC(c3c[nH]c4ccccc34)CC2)CC1 (stereo unspecified) | 7.14% and 3.61% | 4.94% and 7.06% | 2.99% and -1.24%
6 | Oc1cc2c(cc1CN1CCN(Cc3ccccc3)CC1)CCC2 | 0.8% | 1.17% | -1.19%
7 | COC(=O)c1ccc(CC(C)NCC(O)c2cccc(OC(F)(F)F)c2)cc1 (stereo unspecified) | 0.35% | 1.5% | 1.7%
8 | O=C(/C=C/c1ccc(Cl)c(Cl)c1)NCCC1CCC(N2CCC(c3c[nH]c4ccccc34)CC2)CC1 (stereo unspecified) | 6.03% | 7.76% | 4.25%
9 | CCCCCC(C)C(C)c1cc(O)c2c3c(c(=O)oc2c1)CN(Cc1ccccc1)CC3 (stereo unspecified) | 2.03% | 0.04% | -0.43%
10 | COC(=O)c1ccc(CC(C)NCC(O)c2cccc(C(F)(F)F)c2)cc1F (stereo unspecified) | 2.16% | 2.23% | 2.51%
11 | CC[C@H]1CN2CC[C@H]1C[C@H]2[C@H](O)c1cc(N2CCC3CCCCC3C2)nc2ccc(OC)cc12 (stereo partly specified) | 3.3% | 4.42% | 3.38%
12 | Cc1cc(N(C)C2CCN(C)CC2)nc(Nc2ccc(Cl)cc2)n1 | 2.63% | -2.68% | -0.95%
